{"source": "PubChem BioAssay AID1259313", "about": "(Sanford-Burnham Center for Chemical Genomics, 2017)", "note": "Hit rate of the full screen: of about 340,000 compounds, about 8,500 (2.5%) were called active. This is one part of a sample in which actives are shown more often than they occur. Values without a mark were called inactive.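 Rule for the calls: active = melting temperature shift of at least 10% of the positive control shift, at one fixed dose; inactive = the rest.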"}
{"test_system": "Glutamate receptor ionotropic, NMDA 3A (GRIN3A) ligand-binding domain", "assay": "binders of NR3A ligand-binding domain, primary screen, biophysical, differential scanning fluorimetry, uHTS (AID 1259313)", "details": "NR3A LBD differential scanning fluorimetry, at 25 µM, stronger effect = higher value, 0% = protein alone, 100% = glycine-bound protein"}
{"smiles": "CN(C(=O)CSc1nnc(-c2ccc3c(c2)OCO3)o1)C1CCS(=O)(=O)C1", "note": "(configuration not stated)", "Tm shift relative to glycine control": "1.73%"}
{"smiles": "OCCCC1CCCCN1Cc1nc(Cc2ccccc2Cl)no1", "note": "(configuration not stated)", "Tm shift relative to glycine control": "0.08%"}
{"smiles": "Cc1ccccc1NC(=O)c1ccc(COc2ccc3c(C)cc(=O)oc3c2)cc1", "Tm shift relative to glycine control": "12% (active)"}
{"smiles": "NS(=O)(=O)c1cccc(NC(=O)CSc2nc3ccccc3n2-c2ccccc2)c1", "Tm shift relative to glycine control": "-3.25%"}
{"smiles": "Cc1ccc(S(=O)(=O)N2CCC3(CC2)OCCO3)c(C)c1", "Tm shift relative to glycine control": "-0.77%"}
{"smiles": "COC(=O)c1cccc(-n2[nH]nnc2=S)c1", "Tm shift relative to glycine control": "-0.34%"}
{"smiles": "O=C(N/N=C/c1ccc(OCc2ccccc2)cc1)c1ccc(O)cc1", "Tm shift relative to glycine control": "28.3% (active)"}
{"smiles": "COc1cccc2c1C(=O)c1c(O)c3c(c(O)c1C2=O)CC(O)(C(C)=NNC(=O)c1ccc(Cl)c(Cl)c1)CC3OC1CC(N)C(O)C(C)O1", "note": "(configuration not stated)", "Tm shift relative to glycine control": "-18.1%"}
{"smiles": "NC(=O)C1CCN(CC(O)CSc2ccc(F)cc2)CC1", "note": "(configuration not stated)", "Tm shift relative to glycine control": "-0.69%"}
{"smiles": "COC(=O)C(C)Oc1ccc2c(-c3cccc([N+](=O)[O-])c3)cc(=O)oc2c1", "note": "(configuration not stated)", "Tm shift relative to glycine control": "0.72%"}
{"smiles": "COc1ccc(CNC(=O)C[C@H]2C[C@H](C(=O)N3CCOCC3)[C@@]3(CCC4CCCC4)c4[nH]c5ccc(Cl)cc5c4CCN3C2=O)cc1OC", "Tm shift relative to glycine control": "10% (active)"}
{"smiles": "O=C1CC(c2cccc(Cl)c2)CC(O)=C1C=Nc1ccccc1", "note": "(configuration not stated)", "Tm shift relative to glycine control": "-0.75%"}
{"smiles": "O=C(Nc1ccc(NC(=O)c2cccs2)cc1)c1ccc2ccccc2c1", "Tm shift relative to glycine control": "25.1% (active)"}
{"smiles": "Cc1cc(C)n(S(=O)(=O)c2cccc([N+](=O)[O-])c2)n1", "Tm shift relative to glycine control": "-0.54%"}
{"smiles": "Cc1sc(NC(=O)c2ccc3ncsc3c2)c(C(N)=O)c1C", "Tm shift relative to glycine control": "28.4% (active)"}
{"smiles": "S=C(Nc1ccccc1)Nc1ccc2ccccc2c1", "Tm shift relative to glycine control": "12.3% (active)"}
{"smiles": "COCCN1C(=O)N(c2ccc(Cl)cc2)C(=O)C1CC(=O)Nc1cc(OC)cc(OC)c1", "note": "(configuration not stated)", "Tm shift relative to glycine control": "0.08%"}
{"smiles": "O=C(N/N=C/c1c(Cl)[nH]c2ccccc12)c1sc2ccccc2c1Cl", "Tm shift relative to glycine control": "28.2% (active)"}
{"smiles": "O=C(NN=Cc1ccccc1O)NN=Cc1ccccc1O", "Tm shift relative to glycine control": "29.9% (active)"}
{"smiles": "O=[N+]([O-])c1cc(C(F)(F)F)ccc1NCCc1ccncc1", "Tm shift relative to glycine control": "0.61%"}
{"smiles": "CCOC(=O)N/N=C/c1cn(Cc2ccccc2Cl)c2ccccc12", "Tm shift relative to glycine control": "-13.8%"}
{"smiles": "CCOc1ccccc1-c1cc(C(=O)N2CCOCC2)c2ccccc2n1", "Tm shift relative to glycine control": "12.6% (active)"}
{"smiles": "NS(=O)(=O)c1ccc(NC(=S)NC(=O)c2cccc(Br)c2)cc1", "Tm shift relative to glycine control": "-9.81%"}
{"smiles": "NC1=C([N+](=O)[O-])C(c2ccccc2)C2=C(CCCC2=O)O1", "note": "(configuration not stated)", "Tm shift relative to glycine control": "-0.34%"}
{"smiles": "CC(NC(=O)COC(=O)c1cc(=O)[nH]c2ccccc12)c1ccccc1", "note": "(configuration not stated)", "Tm shift relative to glycine control": "-1%"}
{"smiles": "COC(=O)c1cc(S(=O)(=O)N2CCN(c3cc(C)ccc3C)CC2)c[nH]1", "Tm shift relative to glycine control": "-17%"}
{"smiles": "O=C(NCc1cccnc1)c1cccc(-c2cc3ccccc3oc2=O)c1", "Tm shift relative to glycine control": "-2.7%"}
{"smiles": "Cc1ccc(O)c(/C=N/NC(=O)COc2ccc3c(C)cc(=O)oc3c2)c1", "Tm shift relative to glycine control": "16.8% (active)"}
{"smiles": "CCCCNC(=O)CSc1nc2ccc(NC(=O)CSc3nnc(N)s3)cc2s1", "Tm shift relative to glycine control": "1.91%"}
{"smiles": "C=CCNC(=O)COC(=O)c1ccccc1C(=O)N(C)C1CCCCC1", "Tm shift relative to glycine control": "-0.25%"}
{"smiles": "CC(=O)Nc1ccc(Nc2cc(C)nc(Nc3ccc(NC(C)=O)cc3)n2)cc1", "Tm shift relative to glycine control": "-4.37%"}
{"smiles": "COc1cccc(-n2c(SCC(=O)c3c[nH]c4ccccc34)nc3ccccc3c2=O)c1", "Tm shift relative to glycine control": "8.21%"}
{"smiles": "CCC(C)(C)n1nnnc1CN1CCN(c2nc3ccc(C)cc3cc2C#N)CC1", "Tm shift relative to glycine control": "0.62%"}
{"smiles": "COc1cccc(NC(=O)C(Sc2nc3ccccc3c(=O)n2CC(C)C)c2ccccc2)c1", "note": "(configuration not stated)", "Tm shift relative to glycine control": "5.55%"}
{"smiles": "Cc1cccc(-c2nc(Nc3ccc(O)cc3)c3ccccc3n2)c1", "Tm shift relative to glycine control": "44.7% (active)"}
{"smiles": "COC(=O)c1ccc(Nc2ncnc3sccc23)cc1", "Tm shift relative to glycine control": "13% (active)"}
{"smiles": "Cc1c(S(=O)(=O)NC(C)c2ccccc2)c(=O)n(C)c(=O)n1C", "note": "(configuration not stated)", "Tm shift relative to glycine control": "-6.52%"}
{"smiles": "Oc1ccccc1C1=NN(c2ccccc2)C(c2ccccc2)C1", "note": "(configuration not stated)", "Tm shift relative to glycine control": "11.9% (active)"}
{"smiles": "CCOc1ccc(CN2CCN(Cc3ccc(C)o3)CC2CCO)cc1", "note": "(configuration not stated)", "Tm shift relative to glycine control": "1.84%"}
{"smiles": "Cc1ccc(S(=O)(=O)NCC(=O)Nc2ccc3c(c2)OCCO3)cc1", "Tm shift relative to glycine control": "0.9%"}
{"smiles": "CC(=O)c1ccccc1NC(=O)C1CC(=O)N(c2ccc3c(c2)OCCO3)C1", "note": "(configuration not stated)", "Tm shift relative to glycine control": "-0.26%"}
{"smiles": "CCOc1ccccc1Nc1nnc(SCC(=O)NCC2CCCO2)s1", "note": "(configuration not stated)", "Tm shift relative to glycine control": "5.39%"}
{"smiles": "COc1cccc(OC)c1C(=O)OCC(=O)/C(C#N)=C(\\C)N", "Tm shift relative to glycine control": "-2%"}
{"smiles": "CCOC(=O)N1CCN(S(=O)(=O)c2ccc(C(=O)Nc3ccc(F)cc3F)cc2)CC1", "Tm shift relative to glycine control": "-2.71%"}
{"smiles": "Cc1ccc(S(=O)(=O)N2CCN(CC(=O)N/N=C/c3ccc(Br)s3)CC2)cc1", "Tm shift relative to glycine control": "0.82%"}
{"smiles": "CCCc1cc(=O)oc2c(C)c(OC(C)C(=O)NCC(O)c3ccccc3)ccc12", "note": "(configuration not stated)", "Tm shift relative to glycine control": "0%"}
{"smiles": "Cc1ccc(C(=O)NCC(=O)OCC(=O)Nc2cccc(S(=O)(=O)N3CCCC3)c2)cc1C", "Tm shift relative to glycine control": "-2.16%"}
{"smiles": "CN(NC(=O)c1ccccc1F)c1nc(C(F)(F)F)nc2ccccc12", "Tm shift relative to glycine control": "0.16%"}
{"smiles": "COc1ccc(NC(=O)CCCC2CCCCC2)c(OC)c1", "Tm shift relative to glycine control": "2.43%"}
{"smiles": "Oc1ccc(-c2cccc(-c3ccc(O)cc3)c2)cc1", "Tm shift relative to glycine control": "31.9% (active)"}
{"smiles": "CCN(CC(=O)Nc1cc(Cl)ccc1C)C(=O)CSCc1ccccc1", "Tm shift relative to glycine control": "3.04%"}
{"smiles": "CCCCc1ccc(NC(=O)CN2C(=O)NC(Cc3ccccc3)C2=O)cc1", "note": "(configuration not stated)", "Tm shift relative to glycine control": "38.2% (active)"}
{"smiles": "CC(C)NS(=O)(=O)c1ccc(NC(=O)c2cccnc2)cc1", "Tm shift relative to glycine control": "0.24%"}
{"smiles": "O=C(COC(=O)c1c2c(nc3ccccc13)CCCC2)c1ccc(Br)s1", "Tm shift relative to glycine control": "-4.51%"}
{"smiles": "CCOC(=O)c1nn(-c2ccccc2F)c2nc(Nc3ccccc3)cc(=O)n12", "Tm shift relative to glycine control": "0.55%"}
{"smiles": "CC1CCCCC1NC(=O)Cn1cnc2c1c(=O)n(C)c(=O)n2C", "note": "(configuration not stated)", "Tm shift relative to glycine control": "-0.41%"}
{"smiles": "CCC(=O)Nc1sc(C(=O)Nc2ccccc2)c(C)c1C(=O)OC", "Tm shift relative to glycine control": "2.03%"}
{"smiles": "CC(CO)N1CCS(=O)(=O)CC1", "note": "(configuration not stated)", "Tm shift relative to glycine control": "0.09%"}
{"smiles": "CCCCn1c(SCc2ncc(-c3ccccc3)o2)nc2cc(S(N)(=O)=O)ccc21", "Tm shift relative to glycine control": "-10.6%"}
{"smiles": "O=C(COC(=O)CCc1c[nH]c(=O)[nH]1)Nc1ccccc1Cl", "Tm shift relative to glycine control": "1.15%"}
{"smiles": "CCn1cc(NC(=O)Nc2ccc(OC)c(OC)c2)c(C(N)=O)n1", "Tm shift relative to glycine control": "-1.66%"}
{"smiles": "Cc1ccc(-c2nn(-c3ccccc3)cc2/C=C2\\SC(=S)N(CCCCCC(=O)O)C2=O)o1", "Tm shift relative to glycine control": "-394%"}
